Data taken from PubChem BioAssay (NCI).
This is part of a sample that, as a whole, favours compounds with a hit. Of some 83,000 tested, about 20% had one in any assay.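 Plates (96-well) were seeded with cells, treated with compound at one concentration, and incubated for 48 hours before percent growth was determined.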 Values without a mark were called inactive. Active and inactive are the calls of the source. Rule for the calls: active = growth percent below 10; inactive = the rest.

Experiments:
Test in all cases: NCI-60 one-dose screen, 48 h (100 = growth as untreated, 0 = no growth, -100 = all killed)
Settings in all cases: 10 µM unless noted
[1] = system: HCT-15 colon
[2] = system: HT29 colon
[3] = system: SNB-75 CNS
[4] = system: SNB-19 CNS
[5] = system: U251 CNS
[6] = system: PC-3 prostate
[7] = system: SK-MEL-5 melanoma
[8] = system: UACC-62 melanoma
[9] = system: LOX IMVI melanoma
[10] = system: SK-MEL-28 melanoma

Compound	growth [1]	growth [2]	growth [3]	growth [4]	growth [5]	growth [6]	growth [7]	growth [8]	growth [9]	growth [10]
O=C(NO)c1ccc(NCc2csc3ccccc23)cc1	39%	79.2%	56%	69.5%	57.4%	52.4%	74.4%	57.8%	71.6%	91.2%
CC(C)(C)CC(C)(C)NCc1cc(C(C)(C)C)cc(CNC(C)(C)CC(C)(C)C)c1O	56.8%	11.1%	60.8%	77.2%	49.7%	47.9%	36.8%	82.9%	45.6%	80.5%
NC(N)=N/N=C\c1ccc(OCc2ccccc2)cc1	35.7%	16.6%	43.9%	70.9%	45.7%	70.7%	-13% (active)	78.2%	59.6%	87.8%
O=C(O)/C=C(\c1nc2ccc([N+](=O)[O-])cc2[nH]1)c1cc(Cl)ccc1O	21.1%	36.2%	50.4%	18.5%	16.9%	14.1%	-28% (active)	-3.61% (active)	21%	20.8%
C=C(C)c1ccc(/C=N/NC(N)=S)cc1	96%	86.1%	104%	97.3%	93.9%	100%	95.1%	88.9%	97.4%	109%
CC1CCN(Cc2ccc(NC(=O)c3cc4ccc5cccnc5c4[nH]3)cc2)CC1	22.2%	6.27% (active)	14.5%	64.6%	14.7%	41.6%	2% (active)	-65.4% (active)	8.82% (active)	-31.9% (active)
COc1cc2c(cc1OC)C(=O)OC2	119%	109%	78.7%	113%	106%	125%	99.4%	97.6%	109%	147%
CCCCCCCCCCCCCC(=S)NCCCC[C@H](NC(=O)OCc1ccccc1)C(=O)Nc1ccccc1	32.6%	45.1%	55.4%	45.8%	28.7%	25.7%	68.6%	43.1%	42.2%	72.2%
CCOC(=O)c1ccc(NC(=O)NC2=NCCS2)cc1	59.3%	106%	21.5%	54.3%	26.6%	16%	75.9%	78.9%	92.4%	87.3%
C=CCn1c(C)nc2cc(Nc3nc(N4CCCC4)nc4nc[nH]c34)ccc21	94.4%	12.4%	-64.9% (active)	44.9%	21.2%	42.6%	49.5%	31.7%	37.8%	30.3%
Clc1ccccc1Nc1nnc(-c2ccncc2)s1	112%	105%	106%	99.8%	103%	97.2%	97.7%	95.3%	110%	100%
Oc1c(-c2cc(C(F)(F)F)[nH]n2)cc(Cl)c(OCc2ccc(Cl)cc2)c1-c1ccc(Cl)c(C(F)(F)F)c1	-11.5% (active)	6.96% (active)	-17.6% (active)	18.6%	8.65% (active)	4.7% (active)	-60.2% (active)	-17.3% (active)	1.76% (active)	-19.9% (active)
O=C(Nc1ccc2ncnc(Nc3ccc(F)c(Cl)c3)c2c1)c1cccs1	51%	58.7%	50.5%	68.9%	54.7%	62.8%	67.1%	56.4%	51%	65.8%
O=NN(CC(=O)NNc1ccccc1)CC(=O)NNc1ccccc1	33.7%	69.2%	90.8%	96.2%	78.8%	58.8%	90.5%	3.99% (active)	7.04% (active)	95.5%
CC(C)(C)c1ccc(Cn2c(-c3nonc3N)nc3ccccc32)cc1	49.1%	41.6%	61.7%	77.4%	64.5%	67.4%	74.9%	69.5%	70.2%	72.7%
Cc1ccc(C2CC(c3cccs3)=NN2c2ccc(S(N)(=O)=O)cc2)s1 (stereo not given)	80.8%	86.5%	74.5%	84.8%	78.5%	56.4%	65.7%	44.1%	104%	64.9%
Nc1c(C(=O)c2ccc(Br)cc2)sc2nc3c(cc12)CCCC3	80.9%	96.6%	101%	97.3%	89.6%	85.4%	92%	93.9%	112%	89%
COc1ccc([C@@H]2[C@@H](Cl)C(=O)N2c2cc(OC)c(OC)c(OC)c2)cc1C	15.8%	11.1%	75.6%	33.6%	12.9%	28.9%	-13.8% (active)	35.3%	24.4%	70.7%
Nc1nc(N)c2cc(Sc3ccc(Cl)cc3)ccc2n1	20.5%	14.8%	48.2%	40%	24.7%	25.2%	17.8%	24.4%	27%	54%
O=C1Nc2ccccc2/C1=C/c1c[nH]c2ccccc12	63.9%	100%	62.1%	83.8%	76.2%	72.3%	94.2%	81.8%	75.2%	101%
CSC1=NC(=Nc2c(C)cccc2C)C2(CCC(C(C)(C)C)CC2)N1c1ccc(Cl)cc1 (stereo not given)	31.9%	25.5%	74.8%	75.3%	30.6%	47.9%	47.6%	73.8%	20.8%	79.5%
Cc1ccc(NC(=O)c2[nH]c(SCCN(C)C)nc2-c2ccc(F)cc2)cc1C#Cc1cnc2cccnn12	-19.6% (active)	-14.9% (active)	-59.7% (active)	21.4%	-58.8% (active)	34%	45.5%	35.8%	-49.2% (active)	-72.4% (active)
COc1ccc(/C=c2\c(=O)n(-c3ccccc3)c3nn4c(=O)c(=O)[nH]nc4n23)cc1	106%	110%	109%	111%	112%	102%	101%	101%	96.3%	131%
CCCC(CCC)NCC(O)c1cc(-c2ccc(C(F)(F)F)cc2)nc(C(F)(F)F)c1 (stereo not given)	-62.4% (active)	-74% (active)	-3.88% (active)	8.92% (active)	-96.6% (active)	-47.3% (active)	-94% (active)	-68.1% (active)	-64.2% (active)	-41.9% (active)
CCN(CC)Cc1cc(Nc2nc(NC3CCC(N(C)C)CC3)c3ccccc3n2)ccc1OC (stereo not given)	94.7%	14.2%	72.3%	89.4%	50.5%	62.6%	45.7%	98.4%	33.7%	20.6%
COc1ccc(C(=O)c2c(N)nc3n2CCCC3)cc1OC	98.4%	94.7%	85.1%	110%	98.5%	101%	100%	109%	97%	108%
COc1cc2cc(C(=O)Nc3ccccc3)c(N)nc2cc1OC	2.25% (active)	-70.6% (active)	15.5%	21.2%	-6.06% (active)	17.7%	-95.1% (active)	-85.3% (active)	-93.3% (active)	-98.3% (active)
